Screening results from PubChem.
ERAP1 HTS inh: blocks human ERAP1 aminopeptidase activity | inhibition, % at 10.7 µM | Q9NZ08 | 340,000 compounds, 0.15% hits | recombinant ERAP1, Leu-AMC fluorescence, 60 min;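 active = mean replicate inhibition of at least 30%, or all replicates individually reaching that 30% level; inactive = mean below 30% and not every replicate reaching it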;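 note: 0% = neutral control wells and 100% = L-leucinethiol positive control wells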
Target sequence (Q9NZ08 whole entry, looked up): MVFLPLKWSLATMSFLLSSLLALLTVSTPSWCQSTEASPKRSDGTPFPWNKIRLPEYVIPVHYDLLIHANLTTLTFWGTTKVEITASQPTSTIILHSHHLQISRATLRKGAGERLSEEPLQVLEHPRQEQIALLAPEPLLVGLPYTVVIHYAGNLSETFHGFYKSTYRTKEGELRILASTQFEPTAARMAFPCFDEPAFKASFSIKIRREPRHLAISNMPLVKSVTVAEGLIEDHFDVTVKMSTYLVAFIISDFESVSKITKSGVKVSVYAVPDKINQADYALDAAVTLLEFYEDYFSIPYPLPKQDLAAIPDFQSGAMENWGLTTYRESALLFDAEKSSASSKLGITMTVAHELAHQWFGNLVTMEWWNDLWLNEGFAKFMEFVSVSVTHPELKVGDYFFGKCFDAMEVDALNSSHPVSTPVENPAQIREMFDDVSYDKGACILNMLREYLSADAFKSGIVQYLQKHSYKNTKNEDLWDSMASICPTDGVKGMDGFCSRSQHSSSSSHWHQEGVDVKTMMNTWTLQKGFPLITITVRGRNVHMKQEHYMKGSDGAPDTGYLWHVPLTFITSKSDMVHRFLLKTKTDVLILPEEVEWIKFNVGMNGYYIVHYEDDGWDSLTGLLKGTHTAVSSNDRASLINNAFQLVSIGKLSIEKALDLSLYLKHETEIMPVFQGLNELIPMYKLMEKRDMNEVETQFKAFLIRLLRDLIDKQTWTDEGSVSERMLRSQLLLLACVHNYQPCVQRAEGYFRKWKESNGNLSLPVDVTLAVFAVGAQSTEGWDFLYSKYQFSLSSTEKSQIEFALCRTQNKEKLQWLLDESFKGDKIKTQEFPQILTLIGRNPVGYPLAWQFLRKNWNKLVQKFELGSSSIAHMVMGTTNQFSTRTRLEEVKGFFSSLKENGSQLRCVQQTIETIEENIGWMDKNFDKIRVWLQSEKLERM
ARNT TACC3 PPI: ARNT/TACC3 interaction disruption; AlphaScreen His-ARNT PAS-B/GST-TACC3 binding, luminescence; TACC3 fragment carries E629A point mutation; Q9Y6A5; inhibition, % at 9.99 µM; AID 623870; 390,000 compounds, 0.66% hits;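 active = mean inhibition of replicates at least 50% and at least half of replicates each reaching 50%; inconclusive = half or more replicates reach 50% but mean below 50%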;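 note: 0% = complete ARNT plus TACC3 wells and 100% = ARNT alone without TACC3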
PvdQ acylase: P. aeruginosa PvdQ acylase inhibition. inhibition, % at 10 µM. 340,000 compounds, 0.063% hits. purified PvdQ acylase, fluorescence plate reader; in the data active = inhibition above about 30%, passing the limit was not always enough; inconclusive = no clear call, values can overlap the other calls;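 note: 0% = vehicle neutral wells and 100% = reference inhibitor wells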
CFTR F508del cor: correctors of CFTR F508del function in bronchial epithelial cells. 350,000 compounds, 0.36% hits. CFBE cells, YFP halide quenching; stimulated with forskolin plus potentiator P3; % fluorescence drop versus neutral controls. activity (quench increase), % at 7.58 µM. AID 720511;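 active = mean added fluorescence quench of at least 8% versus neutral control, with both replicates also reaching 8%; inconclusive = only one of the mean or replicate conditions met; inactive = mean below 8% and not both replicates reaching 8%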;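 note: cells transiently co-express mutant CFTR-F508del with the halide-sensitive YFP; corrector assay measuring rescue of mutant channel to the surface after 24 h compound exposure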
rRNA inh HTS: inhibits bacterial ribosomal RNA function over humanized ribosomes; E. coli WT GFP vs humanized-ribosome RFP mutants, fluorescence, 24 h; hits give low values; DMSO median 0, no signal -100; GFP signal change (wild-type ribosome), % (no concentration beside the values); 350,000 compounds, 1.6% hits;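 active = significant combined selectivity score with lowered wild-type GFP, culture density cut under 30%, mutant RFP and density less affected; inactive = any of these conditions unmet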
AID977621: growth inhibition of wild-type GFP E. coli, dose response, H69 mutant RFP, cherry-pick | shares compounds with rRNA inh HTS | E. coli wild-type GFP strain growth, fluorescence, 24 h | activity change, negative = inhibition at 50 µM | 1,900 tested, under 10 active | AID 977621;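 active = Wild-type ribosome reporter drop at least double the humanized mutant ribosome reporter drop, growth loss under a set limit; inconclusive = no clear call, values can overlap the other calls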;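 note: wild-type GFP and H69 mutant RFP strains grown together 50/50 in each well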
AID977628: E. coli growth inhibition, wild-type GFP versus h24 humanized RFP strain, dose response, h24 mutant RFP vs wild-type GFP, cherry-pick. shares compounds with rRNA inh HTS. E. coli WT GFP strain growth, fluorescence, 24 h. activity change, negative = inhibition at 50 µM. 1,900 tested, under 10 active;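 active = compound lowering the normal-ribosome reporter at least twice as much as the humanized-ribosome reporter, growth loss under a set limit; inconclusive = no clear call, values can overlap the other calls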;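 note: wild-type GFP and h24 humanized RFP strains co-cultured 1 to 1 per well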
Active calls of the source: *; ? = inconclusive; · = not tested or not shown; ! = a repeat was not active. An excerpt weighted towards active compounds, which were near 2.1% of everything screened.

SMILES	ERAP1 HTS inh	ARNT TACC3 PPI	PvdQ acylase	CFTR F508del cor	rRNA inh HTS	AID977621	AID977628
COCCN(C(=O)c1ccccc1F)c1nnc(-c2ccc(OC)cc2)s1	-0.1	·	-10.5	-0.3	-24.2*	1.59	?
CC(=O)Oc1c(Cl)cc(N(C(C)=O)S(=O)(=O)c2ccccc2)c2ccccc12	-1.9	·	·	-4.3	-36.6*	?	·
O=C(C[C@H]1C[C@H]2c3cc(NC(=O)C4CCC4)ccc3O[C@H]2[C@H](CO)O1)NCc1ccc2c(c1)OCO2	0.5	-4.2	·	-2.5	2.0	·	·
C[C@@H]1CN([C@@H](C)CO)C(=O)c2cc(NC(=O)c3ccncc3)ccc2O[C@@H]1CN(C)C(=O)Nc1ccc(F)cc1	0.2	1.8	·	-0.1	2.2	·	·
CO[C@H]1CN(C)C(=O)c2ccc(NC(=O)C3CC3)cc2OC[C@@H](C)NC[C@@H]1C	-1.5	7.4	·	0.6	3.2	·	·
CCOC(=O)[C@]12CCCC=C1N(Cc1ccccc1)C(=O)[C@H](CC(=O)NCc1ccc(OC)c(OC)c1)C2	0.6	·	·	-2.2	-3.4	·	·
CC(C)(C)c1cc(-c2n[nH]c(=S)n2-c2ccc(Cl)cc2)n[nH]1	-0.5	0.9	-21.2	0.8	-31.3*	?	·
CC(C)C#Cc1cnc2c(c1)C(=O)N([C@H](C)CO)C[C@@H](C)[C@@H](CN(C)Cc1cncnc1)O2	7.6	-6.5	·	2.8	3.8	·	·
O=C(CSc1nc(C2CC2)nc2ccccc12)Nc1ccccc1N1CCOCC1	0.6	-8.7	-10.6	0.8	-17.1*	-6.18	-7.29
C/C=C/c1ccc2c(c1)O[C@H](CN(C)C(=O)Nc1ccccc1)[C@@H](C)CN([C@@H](C)CO)S2(=O)=O	0.7	-3.4	·	5.7	-6.3	·	·
COc1ccccc1NS(=O)(=O)c1cc(NC(=O)CNC(=O)c2ccccc2)ccc1C	1.9	0.8	5.4	·	-20.0*	?	·
Cc1nn(C)cc1-c1n[nH]c(=S)n1-c1ccc(Cl)cc1	2.4	-7.7	-11.8	1.5	9.1	·	·
CCc1ccc2nc(SCC(=O)Nc3ccccc3N3CCOCC3)c(C#N)cc2c1	-0.2	3.0	-1.5	1.5	-29.6*	-11	-3.97
O=C(NC[C@H]1CC[C@@H]2[C@@H](CN2C(=O)C2CCOCC2)O1)c1cccnc1	-2.8	·	·	-0.3	·	·	·
COc1cc(C2c3cc4c(cc3OC(NNC(N)=O)C2C)OCO4)cc(OC)c1OC (stereo not given)	-0.9	·	17.4	1.5	-0.5	·	·
O=C(CCCCCn1c(=S)[nH]c2ccc(N3CCOCC3)cc2c1=O)NCc1ccc2c(c1)OCO2	6.3	2.1	-7.8	-1.0	-1.4	·	·
COc1cccc(NC(=O)c2ccc(NCCCN3CC(C)CC(C)C3)c([N+](=O)[O-])c2)c1 (stereo not given)	-2.1	-0.8	-13.8	3.8	-46.0*	?	-5.13
C=C(C)Cn1c(=O)c2c(nc3n2CC(C)CN3Cc2ccccc2)n(C)c1=O (stereo not given)	1.7	-5.1	-5.2	0.5	-23.8*	-15.6	?
C[C@@H]1CN([C@H](C)CO)C(=O)c2cc(-c3cccnc3)cnc2O[C@@H]1CN(C)C(=O)Nc1ccc(C(F)(F)F)cc1	-3.3	-6.8	·	-1.1	-0.3	·	·
CCc1nnc(NS(=O)(=O)c2ccc(NC(=O)c3cc(Cl)ccc3Cl)cc2)s1	-8.3	-4.4	-2.1	0.8	-49.5	·	·
O=C(COc1cccc2c1CCN(Cc1ccc(Br)cc1)C2=O)N1CCOCC1	0.0	-1.6	-7.5	-0.2	-27.8*	7.3	-5.11
Cc1cccc(C)c1-n1nnnc1C1(C)CCC(=O)N1Cc1cccs1 (stereo not given)	·	·	·	-2.3	-20.6*	-26.2	·
Cc1nn(C)cc1NC(=O)C[C@@H]1CC[C@@H]2[C@@H](COc3ccc(NC(=O)C4CCOCC4)cc3C(=O)N2C)O1	1.5	-6.4	·	·	0.1	·	·
CCc1nnc(NS(=O)(=O)c2ccc(NC(=O)c3cc(Cl)ccc3[N+](=O)[O-])cc2)s1	-3.4	0.3	-10.2	0.4	-20.9*	-17.8	·
Cn1cnc(S(=O)(=O)N[C@@H]2CC[C@@H](CC(=O)Nc3ccccc3)O[C@@H]2CO)c1	0.1	3.5	·	-0.4	2.0	·	·
SMILES	ERAP1 HTS inh	ARNT TACC3 PPI	PvdQ acylase	CFTR F508del cor	rRNA inh HTS	AID977621	AID977628
C(=C(c1ccccc1)c1ccccc1)c1ccccn1	-2.6	9.7	-5.7	1.7	-39.1*	-1.79	·
O=C(CCC1CCCN(C(=O)c2ccsc2)C1)N1CCN(c2ccccn2)CC1 (stereo not given)	-0.6	-5.5	-5.7	-0.4	-18.5*	-3.6	-3.5
O=C(NCc1ccccc1)c1ccc(-c2ccccc2F)o1	-3.2	-0.1	6.0	-0.7	-37.5*	-22.2	?
C/C=C/c1ccc([C@H]2[C@H](C#N)N(c3nc(-c4ccccc4)cs3)[C@H]2CO)cc1	-1.1	3.8	·	2.4	1.2	·	·
COC(=O)CN1C(=S)N(c2ccc(Cl)cc2)C(=O)C1CC(=O)Nc1ccc(Cl)cc1 (stereo not given)	·	-1.9	-13.7	·	·	·	·
Cc1cc(C(=O)Nc2ccc(Cl)cc2)c(C)n1Cc1cccs1	-0.2	1.9	-10.9	-0.3	-29.8*	3.2	-2.55
COc1cccc(NC(=O)c2ccc(NCCCN3CCC(C)CC3)c([N+](=O)[O-])c2)c1	0.4	0.6	-9.7	-1.1	-25.4*	-3.49	?
C[C@@H]1CN([C@H](C)CO)C(=O)c2cccc(NC(=O)c3ccncc3)c2O[C@@H]1CN(C)S(=O)(=O)c1ccc(Cl)cc1	-0.4	17.6	·	2.5	-23.0*	·	?
CO[C@@H]1CN(C)C(=O)c2ccc(NC(=O)C3CC3)cc2OC[C@H](C)N(CC2CC2)C[C@@H]1C	-4.1	-11.0	·	1.5	-2.0	·	·
CCCNC(=O)c1noc2c1CCc1cc(OC)ccc1-2	1.1	-4.3	-3.5	-2.1	-27.8*	?	·
COc1ccc(CSc2nc3ccccc3c(=O)n2CCCN2CCOCC2)cc1F	-2.8	0.2	-14.0	-1.4	-28.2*	-4.47	-17.6
CCC1(CC)NC(=O)N(CC(=O)N2N=C(c3ccc(Cl)cc3)CC2c2ccco2)C1=O (stereo not given)	6.5	-10.5	-10.5	2.8	-25.4*	4.07	?
CN1OC[C@@H]2CN(C(=O)c3ccco3)[C@H](c3ccc(-c4ccc(C#N)cc4)cc3)C[C@@H]21	1.6	·	·	2.3	-18.7*	-5.44	-4.72
CCCNC(=O)C[C@H]1C[C@H]2c3cc(NS(=O)(=O)c4cccc(OC)c4)ccc3O[C@H]2[C@H](CO)O1	0.2	-5.3	·	-3.2	-6.0	·	·
C[C@@H]1CN([C@@H](C)CO)C(=O)c2cc(NC(=O)C3CC3)ccc2O[C@H]1CN(C)C(=O)Nc1ccc(C(F)(F)F)cc1	1.2	-3.4	·	2.6	-28.9*	-18.1	-12.8
O=C(CC1CC1)N1CC2(C1)[C@@H](c1ccccc1)[C@@H](CO)N2Cc1cccc(F)c1	-1.1	·	·	2.3	-4.2	·	·
C[C@@H]1CN([C@H](C)CO)C(=O)c2cc(C#Cc3ccccc3F)cnc2O[C@@H]1CN(C)C	-1.5	-0.3	·	0.7	2.2	·	·
CC(C)OCCCNC(=O)c1ccc(CS(=O)(=O)c2cccc(C(F)(F)F)c2)o1	-0.6	11.4	12.0	0.1	-19.2*	-12.6	?
